According to PubChem BioAssay AID743279 (National Center for Advancing Translational Sciences (NCATS), 2014):
About 17,000 (4.7%) of roughly 360,000 compounds were called active. Another 5% or so got no clear call; they are omitted. The list comes from a sample in which actives are over-represented; it also holds similar structures and randomly drawn compounds. Values without a mark were called inactive. No stated cut-off is given here; in the data, active means activity change below about -50%; inconclusive means mostly about -30% to -49%; inactive means weaker than that.

Assay: qHTS for Inhibitors of Inflammasome Signaling: IL-1-beta AlphaLISA Primary Screen
Conditions: THP-1 LPS/ATP IL-1B secretion, 16 h; at 57.5 µM, active compounds read low
In short: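 Secreted IL-1B measured by AlphaLISA bead assay after 16 h compound exposure of THP-1 cells; compounds (final up to 57.5 uM) added 1 h before LPS (250 ng/mL) and ATP (1.25 mM) stimulation; lower signal means less secretion.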
On the % scale 0 is the no-effect control and ±100 the full control effect.

Row | Structure (SMILES) | activity change
1 | CCOC(=O)C1CCCN(C(=O)c2cccc3ccccc23)CC1 (stereo unspecified) | 61.7%
2 | CCC(=O)N(Cc1cc2ccccc2[nH]c1=O)c1ccc(OC)cc1 | -28.7%
3 | CCN(CC)C(=O)N(CC)Cc1ccccc1 | 3.47%
4 | O=C(Nc1ccc(Cl)cc1)c1csc([C@H]2C[C@H](O)[C@@H](CO)O2)n1 | 17.6%
5 | O=C(Cc1ccc(Br)cc1)NCCc1ccccc1 | -1.81%
6 | COC(=O)CN1C(C)=Nc2ccc(Br)cc2C1c1ccccc1 (stereo unspecified) | -27.1%
7 | Cc1ccc(COc2ccc(/C=N/NC(=O)CN3CCCCC3)cc2)cc1 | -51.4% (active)
8 | CC(=O)Nc1ccc(S(=O)(=O)NC(C)C(=O)OCCOc2ccc(F)cc2)cc1 (stereo unspecified) | -84.9% (active)
9 | CCC(C)C(=O)Nc1cc([N+](=O)[O-])ccc1Cl (stereo unspecified) | 4.95%
10 | COc1ccc(C2CC(=O)n3c(nc4ccccc43)S2)cc1OC (stereo unspecified) | -17%
11 | O=C(Nc1c(Br)cc2c(c1Br)Cc1cc([N+](=O)[O-])ccc1-2)C(Cl)Cl | 39%
12 | COc1ccc(-c2csc(Nc3cccc(C)n3)n2)cc1OC | -7.72%
13 | OC[C@@H]1CN(Cc2cccs2)C[C@H](n2cnc3c(NC4CCCC4)ncnc32)O1 | -3.1%
14 | COc1ccc(C(=O)/C=C/Nc2ccccn2)cc1 | -1.59%
15 | COc1ccc(C(=O)COC(=O)COc2ccc(C)c(C)c2)cc1 | 6.77%
16 | Cc1cccc(NC(=O)CSC(N)=O)c1C | -90.9% (active)
17 | COCCCNCC(=O)Nc1sc(C)c(C)c1C(=O)OC | 0.516%
18 | COc1ccc(Nc2ccc3ccccc3c2)cc1 | -4.37%
19 | CC(C)(C)C(=O)N1CCC[C@@]1(CO)C(=O)O | 1.41%
20 | CCCc1nn2c(=O)cc(CSCC(=O)Nc3cccc(C)c3)nc2s1 | 19.5%
21 | Cc1cccc(NC(=S)NCc2ccc3[nH]c4c(c3c2)CCCC4)c1 | -10.4%
22 | Cn1nccc1NC(=O)Nc1ccc(OC(F)(F)F)cc1 | 1.91%
23 | COc1ccc(-c2oc(/N=C/N3CCCC3)c(C#N)c2-c2ccc(OC)cc2)cc1 | -12.8%
24 | Cc1cc(C)c(NC(=O)CSc2nc3ccncc3[nH]2)c(C)c1 | -69.3% (active)
25 | CCOC(=O)c1c(NC(=O)CCl)sc(C(=O)N(CC)CC)c1C | -99.1% (active)
26 | Cc1nc(N2CCN(c3ccccn3)CC2)c2c(C)c(C(=O)Nc3ccc(F)c(Cl)c3)sc2n1 | -58.3% (active)
